# Data reported in PubChem BioAssay AID2283304 (EPA ToxCast).
# Records with an inconclusive call do not appear. Active and inactive are the calls of the source. Rule for the calls: active = hit-call score of the fitted dose curve at least 0.9, where 1 is the maximum; inconclusive = response in the unintended direction; inactive = score below 0.9.
# Molecular target: rat Galanin Receptor, Galr1 (gene 50577) (UniProt Q62805)
# Assay: NVS_GPCR_rGalanin: NovaScreen (NVS) G Protein-Coupled Receptor Assay for rat Galanin Receptor
# Description: NVS_GPCR_rGalanin is a biochemical, single-readout assay that uses extracted gene-proteins from Rat brain membranes in a tissue-based cell-free assay. Measurements were taken 2 hours after chemical dosing in a 96-well plate.NVS_GPCR_rGalanin is one of one assay component(s) measured or calculated from the NVS_GPCR_rGalanin assay. It is designed to make measurements of radioligand binding, a form of binding reporter, as detected with scintillation counting signals by Filter-based radiodetection technology.Data from the assay component NVS_GPCR_rGalanin was analyzed into 1 assay endpoint. This assay endpoint, NVS_GPCR_rGalanin, was analyzed in the positive analysis fitting direction relative to DMSO as the negative control and baseline of activity. Using a type of binding reporter, loss-of-signal activity can be used to understand changes in the binding as they relate to the gene Galr1. Furthermore, this assay endpoint can be referred to as a primary readout, because the performed assay has only produced 1 assay endpoint. To generalize the intended target to other relatable targets, this assay endpoint is annotated to the gpcr intended target family, where the subfamily is rhodopsin-like receptor.
# Binding assays used specific radioligands (tritiated, iodinated) with non-radioactive competitive displacement ligands in agonist or antagonist protocols (as indicated) and various reference compounds and inhibitors to titrate specific binding to receptors and transporters. Most enzyme assays (CYPs, kinases, phosphatases, proteases, HDACs) used recombinant protein and specific substrates (fluorescence mostly, some colorimetric and radioactive) and inhibitors, followed by a biochemical separation of substrate and product. All assays for the biochemical HTS were initially run in duplicate at a single concentration (10 uM for CYP450 assays and 25 uM for all others). Assay-chemical combinations meeting a pre-defined threshold (e.g., 30% inhibition and other criteria defined below) were then run in singleton concentration-response format with maximum concentration of 20 uM for CYPs and 50 uM for all others. Each assay was run with positive and negative controls, and concurrent controls on every plate. The follow-up (secondary) screen tested active chemical-pairs in concentration series, as well as a few additional assays not tested in the primary screen, some selected negative inactives, and several cases re-run in the concentration series for confirmatory purposes.
# Sequence of rat Galanin Receptor, Galr1 (gene 50577) (Q62805 whole entry, looked up): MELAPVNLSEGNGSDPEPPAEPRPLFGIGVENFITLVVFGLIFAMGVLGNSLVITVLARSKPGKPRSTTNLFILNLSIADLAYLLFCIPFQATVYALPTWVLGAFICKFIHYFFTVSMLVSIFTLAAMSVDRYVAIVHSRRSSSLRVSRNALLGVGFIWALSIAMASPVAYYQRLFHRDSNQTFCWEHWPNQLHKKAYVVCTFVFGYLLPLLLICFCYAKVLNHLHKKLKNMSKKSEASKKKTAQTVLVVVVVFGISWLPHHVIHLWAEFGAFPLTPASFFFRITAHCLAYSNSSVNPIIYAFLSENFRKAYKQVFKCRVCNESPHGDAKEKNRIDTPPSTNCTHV
SMILES,outcome,AC50
CC(C)(c1ccccc1)c1ccc(O)c(C(C)(C)c2ccccc2)c1,inactive,–
c1ccc2c(c1)-c1cccc3c1c-2cc1ccccc13,inactive,–
COS(C)(=O)=O,inactive,–
CN(C)C(=O)Cl,inactive,–
CC(C)=CCCC(C)=CC=O,inactive,–
CC(C)NCC(O)c1ccc(O)c(O)c1 (stereo unspecified),inactive,–
O=c1ccc2ccccc2o1,inactive,–
C=CCC1=C(C)C(OC(=O)C2C(C=C(C)C)C2(C)C)CC1=O (stereo unspecified),inactive,–
CCCCCCCCCCO,inactive,–
CCCCCCCCCCC,inactive,–
CCC[CH2][Sn]([Cl])([CH2]CCC)[CH2]CCC,–,3.99 µM (active)
CCN1CCC2(CC1)COc1cc3c(cc12)N(C(=O)c1ccc(-c2ccc(-c4nnc(C)o4)cc2C)cc1)CC3,inactive,–
Cc1cccc(C)c1O,inactive,–
O=C(O)C1C(C(=O)O)C2(Cl)C(Cl)=C(Cl)C1(Cl)C2(Cl)Cl (stereo unspecified),inactive,–
CCCCc1ccc2c(n1)[C@@H](c1ccc(OC)cc1C[C@H](C)C(=O)O)[C@H](C(=O)O)[C@H]2c1ccc2c(c1)OCO2,inactive,–
Cc1cc(O)ccc1Cl,inactive,–
